13 compounds from PubChem BioAssay (NCI) can be followed below.

About 83,000 compounds went through this panel and 20% of them were active in at least one assay; those are over-represented in the sample as a whole.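 Each cell line was grown in a 96-well plate and treated with one concentration of compound for 48 hours. Values below 10 were considered active.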 Activity calls are given as the source filed them.

In the test the test system is NCI-H23 lung. The experiment in a line: NCI-60 one-dose screen, 48 h (100 = growth as untreated, 0 = no growth, -100 = all killed). As to conditions: 10 µM unless noted.
For `C[C@@H]1CC[C@@H]2[C@@H]1[C@H](OC(=O)c1ccc3ccccc3c1)[C@]1(C3CCCCC3)C[C@@H](OC(=O)CO)[C@@]2(C)O1`, the growth is 65.1% (inactive).
Regarding `CN(C)c1ccc(C#Cc2c(F)cccc2Cl)cc1`, the growth is 70.6% (inactive).
The result for `CCCN1CCN(c2ccc3nc(-c4ccc5nc(-c6cc(OC)c(OC)c(OC)c6)[nH]c5c4)[nH]c3c2)CC1` reads 80.1% (inactive); that for `O=C(NCCOCCOCCOCCNC(=O)c1cc2c(o1)C(=O)c1ccccc1C2=O)NC12CC3CC(CC(C3)C1)C2`, -45.7% (active); that for `COc1cc2c(cc1OC)-c1ccc3cc4c(cc3c1N(CCN(C)C)C2)OCO4`, -8.26% (active).
To `O=C(NC(=S)Nc1ccc(-c2nc3ccccc3[nH]2)cc1)c1ccc2ccccc2c1` belongs 58.1% (inactive); to `CC[C@@H](C[C@H](CCO)c1ccccc1)c1cc2ccccc2o1`, 92.7% (inactive).
To `NC(N)=N/N=C/c1ccc(Br)cc1` belongs 56.4% (inactive).
Take `CN(C)CCOC(=O)Nc1ccc(Cl)cc1`: the growth is 102% (inactive).
The result for `O=C(/C=C/C12c3ccccc3C(c3ccccc31)C1C(=O)N(c3ccc(Cl)cc3)C(=O)C12)c1ccccn1` (stereo not drawn) reads -22.6% (active); that for `OC(c1cccc(OCc2ccccc2)c1)c1nnc(-c2ccccc2)o1` (stereo not drawn), 83% (inactive).
To `O=C1N(c2ccccc2)C(=S)N[C@]12[C@H](c1ccccc1)C1CCCN1[C@]21C(=O)NC2C=CC(Cl)=C[C@H]21` (stereo partly drawn) belongs 96.2% (inactive).
Take `COC(=O)/C(=C\c1ccc(OC)cc1)C(=O)N1c2ccccc2Sc2ccccc21`: the growth is 72.7% (inactive).
